Assay outcomes (PubChem)
G9a inh – inhibitors of human histone lysine methyltransferase G9a; Q96KQ7; G9a H3K9 monomethylation, AlphaScreen, 2 h; Potency, µM (top dose mostly 102 µM), inactives show at the top dose activity, negative = inhibition, actives largely listed as inhibitors; 350,000 compounds, 8.8% hits; also: potency is read from the fitted curve at half-maximal effect; % is scaled to controls: 0 for no effect and ±100 for the full control effect; nearly all actives have a fitted effect of over 75% in size
Target sequence (Q96KQ7 913-1193 limits assumed): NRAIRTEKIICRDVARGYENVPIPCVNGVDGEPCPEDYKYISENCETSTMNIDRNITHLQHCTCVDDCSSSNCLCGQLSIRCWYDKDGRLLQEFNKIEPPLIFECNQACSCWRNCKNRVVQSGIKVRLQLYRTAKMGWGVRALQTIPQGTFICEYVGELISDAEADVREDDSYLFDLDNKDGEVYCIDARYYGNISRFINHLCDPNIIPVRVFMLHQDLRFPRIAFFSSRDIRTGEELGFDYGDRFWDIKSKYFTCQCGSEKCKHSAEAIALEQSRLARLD
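G9a (20 nM) preincubated 15 min RT with compounds, then 500 nM biotinylated H3K9 peptide and 20 uM SAM added; 2 h RT reaction. Monomethyl-H3K9 product detected by AlphaScreen with anti-H3K9me1 antibody, streptavidin donor and anti-rabbit IgG acceptor beads.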
HP1b chromo inh – HP1-beta chromodomain-methylated histone interaction inhibition. P83916. AlphaScreen HP1-beta / biotin-H3K9me3 peptide binding. Potency, µM (highest dose often 114 µM), without a hit: at the top dose activity change, negative = inhibition, most hits filed as inhibitors. 390,000 compounds, 0.56% hits. AID 540317; also: potency is read from the fitted curve at half-maximal effect; nearly all actives have a fitted effect of over 70% in size
Target sequence (P83916 whole entry, looked up): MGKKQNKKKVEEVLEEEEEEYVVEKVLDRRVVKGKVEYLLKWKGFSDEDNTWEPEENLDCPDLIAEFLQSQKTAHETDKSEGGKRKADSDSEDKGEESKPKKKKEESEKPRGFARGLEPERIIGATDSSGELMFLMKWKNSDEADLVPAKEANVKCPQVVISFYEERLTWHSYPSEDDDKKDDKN
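HP1-beta protein (50 nM final) preincubated 30 min at room temperature with biotinylated H3(1-18)K9me3 peptide (50 nM) in PBS pH 7.4, 0.01% Tween-20, then compound added for 30 min. AlphaScreen streptavidin donor/nickel chelate acceptor beads (10 ug/mL final), 30 min dark, luminescence read.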
L3MBTL1 block – L3MBTL1 (human) inhibition; Q9Y468; AlphaScreen L3MBTL1–H3K9me1 peptide binding; Potency, µM (doses to about 57.1 µM), for inactives: at the top dose activity, negative = inhibition, usual class: inhibitors; 230,000 compounds, 0.66% hits; AID 485360; also: potency is read from the fitted curve at half-maximal effect; % is scaled to controls: 0 for no effect and ±100 for the full control effect; nearly all actives have a fitted effect of over 60% in size
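AlphaScreen proximity signal between nickel-chelate acceptor and streptavidin donor beads (final 10 ug/mL) reports binding of 50 nM L3MBTL1 to 75 nM biotin-H3 K9me1 peptide; complex incubated with compounds 30 min at room temperature; cefsulodin titration as control.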
JMJD2A Tudor inh – inhibitors of human JMJD2A Tudor domain; Potency, µM (titrated, usually from 114 µM), for the others: at the top dose activity change, negative = inhibition, actives largely listed as inhibitors; O75164; 390,000 compounds, 4.4% hits; AlphaScreen JMJD2A-Tudor / H3K4me3 peptide binding; also: potency is read from the fitted curve at half-maximal effect; % is scaled to controls: 0 for no effect and ±100 for the full control effect; nearly all actives have a fitted effect of over 50% in size
PI5P4Ka inh – inhibitors of human PI5P4K alpha | P48426 | PI5P4Kalpha enzyme, ADP-Glo luminescence, 60 min; active compounds read low | max response, % | 330,000 compounds, 1.2% hits | AID 652105; active = max response of -50% or lower; inconclusive = between -30% and -50%; inactive = -30% or higher; also: value at the top dose of about 77 µM; % is scaled to controls: 0 for no effect and ±100 for the full control effect
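Quantitative HTS of the MLSMR library against PI5P4Kalpha with substrate. ATP added last at 5 microM final; room temperature, 60 minutes. Remaining ATP depleted, ADP converted and read as luminescence.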
BAZ2B block – blocks human BAZ2B; Potency, µM (titrated, usually from 114 µM), inactives show top-dose activity change, negative = inhibition, hits mostly inhibitors; AID 504333; Q9UIF8; 360,000 compounds, 4.4% hits; AlphaScreen BAZ2B-H3K14Ac peptide displacement; also: potency is read from the fitted curve at half-maximal effect; % is scaled to controls: 0 for no effect and ±100 for the full control effect; nearly all actives have a fitted effect of over 60% in size
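In this displacement format the biotinylated H3(5-23) peptide acetylated at Lys14 serves as ligand at 50 nM, with BAZ2B at 50 nM in PBS pH 7.4 containing 0.01% Tween-20. Donor and acceptor beads are 10 ug/mL final.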
* = called active by the depositor; [ ] = remark or other dose. Shown are actives, neighbours in structure and some others; about 11% of the full set was active somewhere. Unless noted, calls follow the shape of the dose curve; as a rule, active = well fitted inhibition curve with a large enough effect; inconclusive = small, poorly fitted or top-dose-only effect; inactive = no such curve, though single readings can be large or run the other way.

CCOC(=O)c1cc(S(=O)(=O)N2CCN(c3cccc(C)c3)C(C)C2)[nH]n1 (configuration not stated) was read as G9a inh 14µM*, HP1b chromo inh 2%[57 µM], JMJD2A Tudor inh inconclusive and BAZ2B block inconclusive.
Screening Cn1c(=O)n(C)c2cc(/C=N/NC(=O)c3ccc(Cl)cc3Cl)ccc21 returned G9a inh 18%, HP1b chromo inh 38%, L3MBTL1 block -2%, JMJD2A Tudor inh -2%, PI5P4Ka inh -3 and BAZ2B block -38%[57.1 µM].
Screening Cc1[nH]n(-c2ccccc2)c(=O)c1N=Nc1ccc(F)cc1 returned G9a inh 4.5µM*, HP1b chromo inh -20%, JMJD2A Tudor inh inconclusive, PI5P4Ka inh 0 and BAZ2B block 4.5µM*.
Screening COc1ccc(C(c2c(NC(C)=O)sc3c2CCCC3)N2CCN(CCO)CC2)cc1OC (configuration not stated) returned G9a inh inconclusive, HP1b chromo inh 7%, L3MBTL1 block -14%, JMJD2A Tudor inh -27%, PI5P4Ka inh 0 and BAZ2B block -35%.
Screening COc1ccc(C(=O)NCC(c2ccco2)S(=O)(=O)c2ccc(F)cc2)cc1 (configuration not stated) returned G9a inh 4%[59 µM], HP1b chromo inh -9%, JMJD2A Tudor inh -7% and BAZ2B block -2%.
S=c1[nH]nc(C2CCCCC2)n1Cc1ccccc1 was read as G9a inh 11µM*, HP1b chromo inh 18%, L3MBTL1 block -6%, JMJD2A Tudor inh 35µM*, PI5P4Ka inh -1 and BAZ2B block -28%.
O=C(NCCCSc1ccccc1)c1cccnc1 was read as G9a inh 28µM*, HP1b chromo inh 37%, JMJD2A Tudor inh 2%, PI5P4Ka inh -5 and BAZ2B block -35%.
`CC(C)COC(=O)c1ccc2c(c1O)C(=O)c1ccccc1C2=O` gave G9a inh inconclusive, HP1b chromo inh inconclusive, JMJD2A Tudor inh 7.9µM*, PI5P4Ka inh 0 and BAZ2B block 10µM*.
Screening CCOC(=O)c1[nH]c(C)c(C(=O)N2CCN(c3ccc(OC)cc3)CC2)c1C returned G9a inh inconclusive, HP1b chromo inh 27%, JMJD2A Tudor inh -33% and PI5P4Ka inh -3.
N#Cc1cccc(-c2ccc3ncnc(NCc4ccccc4)c3c2)c1 was read as G9a inh 4%[0.501 µM].
`CN(C)c1ccc(CNCCC(Cc2ccccc2)c2ccco2)cc1` (configuration not stated) gave G9a inh 22µM*, HP1b chromo inh inconclusive, JMJD2A Tudor inh 20µM*, PI5P4Ka inh -1 and BAZ2B block 22µM*.
`O=C(O)Cc1ccc(O)c(O)c1` gave G9a inh 0.24µM*, HP1b chromo inh inconclusive, JMJD2A Tudor inh 56µM*, PI5P4Ka inh -8 and BAZ2B block -8%.
Screening COc1ccc(CCNC(=O)c2nc(SCc3ccc(C)cc3)ncc2Cl)cc1OC returned G9a inh 7%[59 µM], HP1b chromo inh 32%, JMJD2A Tudor inh -18% and BAZ2B block -3%.
`COc1cccc(CN(C(=O)c2ccco2)C2CCS(=O)(=O)C2)c1` (configuration not stated) gave HP1b chromo inh 26%, JMJD2A Tudor inh -6%, PI5P4Ka inh 1 and BAZ2B block 1%.
For Nc1[nH]n(-c2ccccc2)c(=O)c1N=Nc1ccc2ncsc2c1 the results were HP1b chromo inh -29%, L3MBTL1 block inconclusive, JMJD2A Tudor inh -21%[11.4 µM], PI5P4Ka inh inconclusive and BAZ2B block inconclusive.
Screening O=[N+]([O-])c1ccc(CNc2cccc(F)c2)s1 returned G9a inh 50µM*, HP1b chromo inh -6%, L3MBTL1 block -5%, JMJD2A Tudor inh inconclusive, PI5P4Ka inh -2 and BAZ2B block -36%.
`CN(C/C=C/c1ccccc1[N+](=O)[O-])Cc1ccccc1` gave G9a inh -9%[0.501 µM], HP1b chromo inh inconclusive, L3MBTL1 block -7%[2.29 µM], JMJD2A Tudor inh 28µM*, PI5P4Ka inh -4 and BAZ2B block 56µM*.
Screening Cn1ccc(C(=O)Nc2sc3c(c2C#N)CCC3)n1 returned G9a inh 35µM*, HP1b chromo inh 12%, JMJD2A Tudor inh 1%, PI5P4Ka inh -8 and BAZ2B block inconclusive.
O=S(=O)(c1ccc(Br)cc1)c1nc(-c2cccs2)oc1SCc1ccccc1F was read as G9a inh 5%[59 µM], HP1b chromo inh 31%, JMJD2A Tudor inh -6% and BAZ2B block -6%.
